# PubChem BioAssay AID1626 (SRMLSC, 2009)
# Among all 220,000 compounds or so, about 2,000 (0.91%) were called active. Not shown: some 2% with an inconclusive outcome. A selection follows. Measured potencies and affinities stand elsewhere. A number with no mark means an inactive call. No stated cut-off is given here; in the data, inconclusive means inhibition above about 80% without an active follow-up result; inactive means below that; test concentration not stated here.
# Assay: M. tuberculosis H37Rv growth inhibitors, H37Rv strain (AID 1626);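 further: bacteria incubated seven days before Alamar blue readout; 0% = bacteria only wells and 100% = bacteria with antibiotic wells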
# Conditions: hits give high values, concentration not given here
row,Structure (SMILES),inhibition
1,CC(C)(C)c1cc(NC(=O)COc2ccc(Br)cc2)n(-c2ccccc2)n1,-8.73%
2,COCCCNC(=O)c1ccc(-n2nc(C(F)(F)F)cc2-c2cccs2)cc1,2.29%
3,CC1=CC(c2ccc(Cl)cc2)n2nc(NS(=O)(=O)c3ccc(C)cc3)nc2N1 (stereo not drawn),-12.5%
4,CC1(C)CC(NC(=S)NC2CC2)CC(C)(C)N1,-4.39%
5,Cc1ccc(Oc2ccc(NC(=O)CCC(=O)OCC(=O)c3cccs3)cc2)cc1C,-2.17%
6,O=C(CCCC(=O)OCC(=O)c1cccs1)Nc1ccc(F)cc1,-9.65%
7,O=C(c1cccnc1)N1CCC(Oc2ccc(C(=O)N3CCCCO3)cc2)CC1,4.71%
8,COCCN(C(=S)Nc1ccc(C)cc1)C(C)c1cccnc1 (stereo not drawn),-5.81%
9,CCCCCCn1c(CN2CCN(C(=O)OCC)CC2)nc2c1c(=O)n(C)c(=O)n2C,6.21%
10,CCCCCCCOC(=O)c1ccc(OC(=O)c2cccnc2)cc1,8.62%
11,CCCCOc1ccc(OC(=O)c2cccnc2)cc1,6.86%
12,O=C(Oc1ccc(Br)cc1)c1cncc(Br)c1,-0.78%
13,O=C(Oc1cccc(Br)c1)c1cccnc1,13.2%
14,CCCCCCOC(=O)c1ccc(OC(=O)c2cccnc2)cc1,74.1%
15,O=C(Oc1ccc([N+](=O)[O-])cc1)c1cncc(Br)c1,10.3%
16,COc1ccc(OC(=O)c2cccnc2)cc1,0.67%
17,CCOc1ccc(OC(=O)c2cccnc2)cc1,1.09%
18,Cc1cccc(NC(=O)c2sc(Cl)nc2-c2ccccc2)c1,8.83%
19,COc1cccc(CC2(CO)CCCN(Cc3ccc4c(c3)OCCO4)C2)c1 (stereo not drawn),4.07%
20,Cc1nc2cc(Cl)c([N+](=O)[O-])cc2s1,7.87%
21,CC(C)Oc1ccc(CCc2nnc(SC(C)C(=O)O)n2-c2ccccc2)cc1 (stereo not drawn),2.62%

row,Structure (SMILES),inhibition
1,CCc1ccccc1N1C[C@@]23C=C[C@@H](O2)C(C(=O)OCC(C)C)[C@H]3C1=O (stereo partly drawn),-0.48%
2,CCCCn1nc2cc(C(=O)N(CC)c3ccc(OC)cc3)ccc2c1OCC,0.26%
3,CN(C)c1ccc(C(=S)N2CCN(c3ccc([N+](=O)[O-])cc3)CC2)cc1,9.45%
4,COc1cc(NS(=O)(=O)c2ccc(N)cc2)nc(OC)n1,14.8%
5,COc1cc(NS(=O)(=O)c2ccc(NC(C)=O)cc2)ncn1,6.36%
6,O=C(CCC(=O)OCCCC(F)(F)C(F)(F)F)NC1CCCCC1,-2.21%
7,COc1ccccc1NC(=O)c1[nH]c(C)c(C(C)=O)c1C,-2.28%
8,Cc1nc(-c2ccccc2)sc1C1(C)CC(c2ccc([N+](=O)[O-])cc2)=NO1 (stereo not drawn),-6.22%
9,Brc1ccccc1-c1nnc(SCc2nc3ccccc3s2)o1,36%
10,CCN(CC)S(=O)(=O)c1cccc(-c2nnc(SCc3nc4ccccc4s3)o2)c1,2.86%
11,COc1ccc(/C=C/C(=O)c2ccc(NC(=O)c3cccs3)cc2)cc1OC,5.93%
12,C/C(=N\NC(=O)CC(C)C)c1ccc(Cl)c(Cl)c1,-0.71%
13,OC(CNCc1ccc(Cl)cc1)(c1ccccc1)c1ccc(F)cc1 (stereo not drawn),-2.55%
14,COc1ccc(CNCC(O)(c2ccccc2)c2ccc(Cl)cc2)cc1 (stereo not drawn),-0.19%
15,Cc1ccc(S(=O)(=O)Nc2c(C)nn(C)c2C)cc1,-3.98%
16,Cc1cc(C)n(C(=O)CCC(=O)Nc2ccc(C)c(C)c2)n1,-4.23%
17,Cc1[nH]c2ccccc2c1NC(=O)CN1CCN(c2cccc(C(F)(F)F)c2)CC1,8.35%
18,COc1ccc(-c2ncnc(C(F)(F)F)c2-c2csc(C)n2)c(O)c1,-3.59%
19,O=C(NCc1ccco1)c1ccc(COc2ccc(Cl)cc2)cc1,15.4%
20,Nc1ccc(OCc2ccccc2)cc1,78.2%
21,Cc1sc2nc3n(c(=O)c2c1C)CCCS3,-3%

row,Structure (SMILES),inhibition
1,O=c1c2ccccc2nc2n1CCCS2,-15.7%
2,O=c1c(C(c2ccc(Cl)cc2)c2c(O)nc3n(c2=O)CCCS3)c(O)nc2n1CCCS2,-3.6%
3,N#Cc1c(-c2ccc(Cl)cc2)nc2n(c1=O)CCCS2,-3.54%
4,COc1ccc(C(=O)NCCNc2ccccc2[N+](=O)[O-])cc1,-4.94%
5,O=C(COC(=O)Cn1cnc2ccccc21)NCCc1ccc(Cl)cc1,-3.57%
6,Cc1cccc(CN2C(=O)[C@H]3Cc4c([nH]c5ccccc45)C(C)(C)N3C2=O)c1,17.7%
7,CC1(C)c2[nH]c3ccccc3c2C[C@@H]2C(=O)N(Cc3ccccc3)C(=O)N21,2.35%
8,C=CCn1c(=O)c2c(C)c(C)sc2n2c(Nc3ccccc3)nnc12,-3.44%
9,O=C(CNc1cccc(Cl)c1)NNC(=S)NCc1ccccc1,-0.97%
10,COC(=O)/C=c1/sc2n(c1=O)CCN=2,-5.21%
11,CSc1ccc(CN2CCCC(CO)(Cc3ccccc3)C2)cc1 (stereo not drawn),-4.33%
12,Cc1ccc(OCCn2cnc3sc(C(N)=O)c(C)c3c2=O)cc1,11.2%
13,CCn1cnc2sc(C(=O)O)c(C)c2c1=O,-6.48%
14,CCn1cnc2sc(C(=O)Nc3ccccc3OC)c(C)c2c1=O,2.12%
15,Cc1c(C(=O)O)sc2ncn(C)c(=O)c12,-6.12%
16,Cc1ccc(CC(=O)NCc2ccc3c(c2)OCO3)cc1,23.6%
17,O=C(O)C1(P(=O)(c2ccc(Cl)cc2)c2ccc(Cl)cc2)CC1,1.34%
18,CCc1ccc(OCC2c3cc(OC)c(OC)cc3CCN2C(=S)NCCOC)cc1 (stereo not drawn),0.42%
19,CSc1nnc(CNC(=O)c2ccccc2)n1-c1cccc(C)c1,-0.55%
20,O=C(O)c1ccccc1N1C(=O)C2C3CCC(C3)C2C1=O (stereo not drawn),-3.82%
21,CSC1=NCCN1C(=O)c1c(F)cccc1Cl,1.18%
